Data as given in ChEMBL document CHEMBL1961873, “Compounds: GSK PKIS; Assays: Nanosyn kinase panel” (2012).

Tests used:
[1] = molecular target: T1, 3-phosphoinositide-dependent protein kinase 1 (Homo sapiens) (UniProt O15530); settings: at 0.1 µM;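 further: values are mean inhibition of PDK1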
T1 sequence (whole entry): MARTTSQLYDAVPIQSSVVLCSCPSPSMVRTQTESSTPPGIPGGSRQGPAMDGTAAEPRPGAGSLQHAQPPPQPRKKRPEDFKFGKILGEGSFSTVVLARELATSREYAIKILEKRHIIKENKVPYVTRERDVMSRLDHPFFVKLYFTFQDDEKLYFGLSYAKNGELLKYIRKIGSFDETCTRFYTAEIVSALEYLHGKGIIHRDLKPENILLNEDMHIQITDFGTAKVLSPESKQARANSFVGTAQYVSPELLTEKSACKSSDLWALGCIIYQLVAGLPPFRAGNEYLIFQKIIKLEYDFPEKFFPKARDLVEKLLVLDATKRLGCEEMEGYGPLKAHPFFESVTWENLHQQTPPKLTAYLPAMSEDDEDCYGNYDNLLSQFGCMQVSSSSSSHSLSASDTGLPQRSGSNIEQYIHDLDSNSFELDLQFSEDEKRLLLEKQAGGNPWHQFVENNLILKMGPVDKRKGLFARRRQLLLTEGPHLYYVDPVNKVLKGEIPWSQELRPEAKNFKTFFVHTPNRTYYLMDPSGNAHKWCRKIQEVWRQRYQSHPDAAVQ

[2] = molecular target: cAMP-dependent protein kinase catalytic subunit alpha (Homo sapiens) (UniProt P17612); settings: at 0.1 µM
[3] = molecular target: cAMP-dependent protein kinase catalytic subunit alpha (Homo sapiens) (UniProt P17612); settings: at 1 µM
[4] = molecular target: Protein kinase C alpha type (Homo sapiens) (UniProt P17252); settings: at 0.1 µM
[5] = molecular target: Protein kinase C alpha type (Homo sapiens) (UniProt P17252); settings: at 1 µM
[6] = molecular target: Protein kinase C beta type (Homo sapiens) (UniProt P05771); settings: at 0.1 µM
[7] = molecular target: Protein kinase C beta type (Homo sapiens) (UniProt P05771); settings: at 1 µM
[8] = molecular target: Protein kinase C eta type (Homo sapiens) (UniProt P24723); settings: at 0.1 µM
[9] = molecular target: Protein kinase C eta type (Homo sapiens) (UniProt P24723); settings: at 1 µM
[10] = molecular target: Protein kinase C gamma type (Homo sapiens) (UniProt P05129); settings: at 0.1 µM
[11] = molecular target: Protein kinase C gamma type (Homo sapiens) (UniProt P05129); settings: at 1 µM
[12] = molecular target: T2, Protein kinase C iota type (Homo sapiens) (UniProt P41743); settings: at 0.1 µM
T2 sequence (whole entry): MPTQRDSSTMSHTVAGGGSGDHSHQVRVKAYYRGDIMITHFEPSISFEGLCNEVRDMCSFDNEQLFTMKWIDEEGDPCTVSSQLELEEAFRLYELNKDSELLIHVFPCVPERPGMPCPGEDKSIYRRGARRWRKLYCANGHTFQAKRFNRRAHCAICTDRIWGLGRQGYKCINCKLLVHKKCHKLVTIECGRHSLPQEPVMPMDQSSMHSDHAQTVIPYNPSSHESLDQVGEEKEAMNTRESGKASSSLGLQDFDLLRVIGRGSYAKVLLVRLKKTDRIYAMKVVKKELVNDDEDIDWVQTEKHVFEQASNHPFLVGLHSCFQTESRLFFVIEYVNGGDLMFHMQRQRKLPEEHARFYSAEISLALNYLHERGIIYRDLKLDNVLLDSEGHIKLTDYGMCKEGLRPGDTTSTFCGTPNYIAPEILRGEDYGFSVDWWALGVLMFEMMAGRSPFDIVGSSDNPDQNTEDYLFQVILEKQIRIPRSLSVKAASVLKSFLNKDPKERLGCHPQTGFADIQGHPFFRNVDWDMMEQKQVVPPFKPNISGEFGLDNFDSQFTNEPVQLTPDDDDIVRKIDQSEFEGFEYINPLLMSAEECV

[13] = molecular target: T2, Protein kinase C iota type (Homo sapiens); settings: at 1 µM
[14] = molecular target: Protein kinase C theta type (Homo sapiens) (UniProt Q04759); settings: at 0.1 µM
[15] = molecular target: Protein kinase C theta type (Homo sapiens) (UniProt Q04759); settings: at 1 µM
[16] = molecular target: Protein kinase C beta type (Homo sapiens) (UniProt P05771); settings: at 0.1 µM; remark: listed apart in the source
[17] = molecular target: Protein kinase C beta type (Homo sapiens) (UniProt P05771); settings: at 1 µM; remark: listed apart in the source
[18] = molecular target: T3, Serine/threonine-protein kinase D1 (Homo sapiens) (UniProt Q15139); settings: at 0.1 µM
T3 sequence (whole entry): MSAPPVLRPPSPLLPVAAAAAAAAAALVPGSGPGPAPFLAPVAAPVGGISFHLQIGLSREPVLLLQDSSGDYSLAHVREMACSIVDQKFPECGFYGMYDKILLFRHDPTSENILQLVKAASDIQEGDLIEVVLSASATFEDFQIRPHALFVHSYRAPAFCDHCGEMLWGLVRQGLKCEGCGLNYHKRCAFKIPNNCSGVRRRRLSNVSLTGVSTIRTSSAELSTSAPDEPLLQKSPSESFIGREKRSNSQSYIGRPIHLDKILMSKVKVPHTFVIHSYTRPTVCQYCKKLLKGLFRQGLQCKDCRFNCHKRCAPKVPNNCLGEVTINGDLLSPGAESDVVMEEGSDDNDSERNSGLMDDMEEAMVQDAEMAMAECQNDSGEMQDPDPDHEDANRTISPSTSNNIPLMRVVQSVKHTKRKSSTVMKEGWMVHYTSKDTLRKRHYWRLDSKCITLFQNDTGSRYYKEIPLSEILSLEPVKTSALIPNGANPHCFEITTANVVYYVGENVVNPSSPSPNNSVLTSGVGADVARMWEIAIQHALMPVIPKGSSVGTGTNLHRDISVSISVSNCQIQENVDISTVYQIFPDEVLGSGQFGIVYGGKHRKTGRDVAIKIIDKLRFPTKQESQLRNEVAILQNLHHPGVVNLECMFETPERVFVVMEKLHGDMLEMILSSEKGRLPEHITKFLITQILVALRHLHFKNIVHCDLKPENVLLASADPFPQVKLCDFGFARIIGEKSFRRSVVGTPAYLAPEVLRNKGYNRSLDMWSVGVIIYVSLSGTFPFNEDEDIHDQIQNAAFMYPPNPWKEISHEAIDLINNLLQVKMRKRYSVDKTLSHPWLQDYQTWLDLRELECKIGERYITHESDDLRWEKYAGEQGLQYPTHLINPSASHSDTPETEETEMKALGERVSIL

[19] = molecular target: T3, Serine/threonine-protein kinase D1 (Homo sapiens); settings: at 1 µM
[20] = molecular target: T4, Serine/threonine-protein kinase D2 (Homo sapiens) (UniProt Q9BZL6); settings: at 0.1 µM;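 further: reported percent inhibition values are means, part of the GSK PKIS kinase panel screen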
T4 sequence (whole entry): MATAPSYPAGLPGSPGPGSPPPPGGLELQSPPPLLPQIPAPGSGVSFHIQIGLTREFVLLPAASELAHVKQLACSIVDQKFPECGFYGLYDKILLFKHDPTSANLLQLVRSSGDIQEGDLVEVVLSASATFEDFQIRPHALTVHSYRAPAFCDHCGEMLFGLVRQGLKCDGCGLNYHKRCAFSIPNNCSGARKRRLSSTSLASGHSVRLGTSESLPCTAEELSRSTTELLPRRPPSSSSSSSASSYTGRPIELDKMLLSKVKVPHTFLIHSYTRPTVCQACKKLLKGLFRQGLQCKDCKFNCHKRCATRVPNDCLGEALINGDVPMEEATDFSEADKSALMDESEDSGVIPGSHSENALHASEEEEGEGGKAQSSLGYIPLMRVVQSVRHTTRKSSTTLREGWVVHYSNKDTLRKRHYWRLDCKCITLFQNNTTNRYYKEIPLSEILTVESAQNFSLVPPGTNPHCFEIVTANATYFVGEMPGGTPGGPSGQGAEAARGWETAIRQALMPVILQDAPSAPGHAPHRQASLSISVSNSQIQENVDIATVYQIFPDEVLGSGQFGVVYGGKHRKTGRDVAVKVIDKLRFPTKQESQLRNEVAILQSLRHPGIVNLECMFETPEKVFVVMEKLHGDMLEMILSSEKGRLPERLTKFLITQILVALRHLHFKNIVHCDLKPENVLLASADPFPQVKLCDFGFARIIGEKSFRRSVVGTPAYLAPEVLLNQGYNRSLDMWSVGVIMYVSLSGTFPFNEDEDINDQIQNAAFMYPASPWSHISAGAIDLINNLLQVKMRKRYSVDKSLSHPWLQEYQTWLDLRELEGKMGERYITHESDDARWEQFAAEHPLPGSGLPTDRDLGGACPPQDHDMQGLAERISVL

Protein kinase C eta type (Homo sapiens), sequence (P24723 whole entry): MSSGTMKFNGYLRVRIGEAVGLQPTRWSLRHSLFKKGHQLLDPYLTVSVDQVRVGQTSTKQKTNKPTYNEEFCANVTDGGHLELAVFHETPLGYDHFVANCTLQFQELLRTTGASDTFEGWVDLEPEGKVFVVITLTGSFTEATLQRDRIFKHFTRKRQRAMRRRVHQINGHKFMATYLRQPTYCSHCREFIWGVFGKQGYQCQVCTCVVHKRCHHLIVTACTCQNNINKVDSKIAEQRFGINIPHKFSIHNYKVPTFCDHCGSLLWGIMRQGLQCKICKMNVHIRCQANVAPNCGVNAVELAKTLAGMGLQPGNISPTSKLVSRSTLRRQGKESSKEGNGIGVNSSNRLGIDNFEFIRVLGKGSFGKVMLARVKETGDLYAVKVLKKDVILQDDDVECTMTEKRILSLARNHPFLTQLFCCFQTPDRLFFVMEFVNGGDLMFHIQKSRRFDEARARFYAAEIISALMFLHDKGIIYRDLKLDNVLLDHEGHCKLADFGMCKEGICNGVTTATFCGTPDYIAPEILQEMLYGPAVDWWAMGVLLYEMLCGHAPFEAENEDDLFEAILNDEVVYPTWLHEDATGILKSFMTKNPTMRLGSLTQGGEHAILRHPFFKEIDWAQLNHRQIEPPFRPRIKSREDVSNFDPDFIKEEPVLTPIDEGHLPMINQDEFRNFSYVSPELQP
Protein kinase C theta type (Homo sapiens), sequence (Q04759 whole entry, looked up): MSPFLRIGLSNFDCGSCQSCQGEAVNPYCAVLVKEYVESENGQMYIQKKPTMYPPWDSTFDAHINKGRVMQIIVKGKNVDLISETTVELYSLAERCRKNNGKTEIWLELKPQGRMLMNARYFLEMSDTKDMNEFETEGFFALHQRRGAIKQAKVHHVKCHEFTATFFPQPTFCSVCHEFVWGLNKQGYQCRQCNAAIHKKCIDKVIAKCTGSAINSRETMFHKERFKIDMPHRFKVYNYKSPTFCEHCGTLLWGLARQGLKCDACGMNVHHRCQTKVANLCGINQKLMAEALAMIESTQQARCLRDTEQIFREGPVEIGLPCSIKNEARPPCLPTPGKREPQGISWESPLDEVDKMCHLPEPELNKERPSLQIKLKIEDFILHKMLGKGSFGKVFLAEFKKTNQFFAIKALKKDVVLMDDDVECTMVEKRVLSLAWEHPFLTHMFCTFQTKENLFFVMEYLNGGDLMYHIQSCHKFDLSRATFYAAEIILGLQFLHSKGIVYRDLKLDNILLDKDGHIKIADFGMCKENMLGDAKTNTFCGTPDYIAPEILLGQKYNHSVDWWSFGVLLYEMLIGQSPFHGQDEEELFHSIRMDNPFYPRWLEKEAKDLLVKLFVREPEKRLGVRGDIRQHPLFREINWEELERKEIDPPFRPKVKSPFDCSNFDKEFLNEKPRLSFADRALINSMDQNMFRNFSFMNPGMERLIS
Protein kinase C beta type (Homo sapiens), sequence (P05771 2-671 limits assumed): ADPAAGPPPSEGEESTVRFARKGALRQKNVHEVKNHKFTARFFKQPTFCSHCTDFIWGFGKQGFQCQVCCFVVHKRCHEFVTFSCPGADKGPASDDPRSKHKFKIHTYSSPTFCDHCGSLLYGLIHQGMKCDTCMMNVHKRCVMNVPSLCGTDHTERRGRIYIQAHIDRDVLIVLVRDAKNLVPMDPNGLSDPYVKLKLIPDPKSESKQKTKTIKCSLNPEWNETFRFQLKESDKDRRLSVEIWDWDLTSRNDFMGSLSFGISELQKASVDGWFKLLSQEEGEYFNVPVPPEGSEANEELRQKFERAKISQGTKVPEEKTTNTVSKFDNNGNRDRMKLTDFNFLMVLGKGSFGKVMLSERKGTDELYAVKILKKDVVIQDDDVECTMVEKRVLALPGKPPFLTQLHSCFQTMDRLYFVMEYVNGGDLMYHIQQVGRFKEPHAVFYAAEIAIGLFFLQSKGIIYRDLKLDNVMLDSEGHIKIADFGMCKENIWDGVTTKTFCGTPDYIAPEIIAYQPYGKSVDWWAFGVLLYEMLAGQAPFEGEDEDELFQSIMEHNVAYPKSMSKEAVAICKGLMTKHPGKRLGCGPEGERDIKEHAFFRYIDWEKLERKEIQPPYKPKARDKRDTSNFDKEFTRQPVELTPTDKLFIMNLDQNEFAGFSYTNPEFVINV

| SMILES | inhibition [1] | inhibition [2] | inhibition [3] | inhibition [4] | inhibition [5] | inhibition [6] | inhibition [7] | inhibition [8] | inhibition [9] | inhibition [10] | inhibition [11] | inhibition [12] | inhibition [13] | inhibition [14] | inhibition [15] | inhibition [16] | inhibition [17] | inhibition [18] | inhibition [19] | inhibition [20] |
| --- | --- | --- | --- | --- | --- | --- | --- | --- | --- | --- | --- | --- | --- | --- | --- | --- | --- | --- | --- | --- |
| COc1cc2ncn(-c3cc(OCc4cccs4)c(C(N)=O)s3)c2cc1OC | 3.07% | -0.85% | -2.23% | -2.88% | -2.59% | 5.39% | 8.77% | 4.49% | 4.09% | 4.75% | 6.19% | 2.66% | 0.01% | 1.98% | 6.01% | 2.61% | 4.99% | -0.16% | -1.53% | -1.61% |
| COc1cccc(/C=N/Nc2ncnc3c2cnn3-c2cccc(OC)c2)c1 | 1.13% | 1.27% | 1.21% | 0.12% | 0.85% | -0.96% | 0.85% | 5.46% | 4.14% | 3.43% | 6.32% | 1.63% | 1.72% | 1.69% | 4% | 0.47% | 1.93% | 3.52% | 8.09% | 2.74% |
| Fc1ccc(-c2ncn(C3CCNCC3)c2-c2ccnc(Oc3ccc(F)c(F)c3)n2)cc1 | 0.57% | -0.98% | 9.25% | -3.02% | -0.82% | -0.22% | 3.21% | 3.45% | 5.62% | 1.57% | 4.25% | 1.82% | 1.79% | 2.61% | 2.43% | 0.97% | 3.85% | 2% | 7.05% | 1.25% |
| COc1ccc(C2=C(N3CCc4ccccc43)C(=O)NC2=O)cc1 | 4.19% | 1.7% | 1.99% | 1.46% | 3.07% | 1.02% | 2.88% | 2.61% | 6.52% | 4.16% | 3.73% | 2.04% | 2.17% | 2.55% | 5.71% | 1.22% | 3.96% | 4.69% | 9.24% | 5.06% |
| COc1cc(Nc2ncc3c(C)nc(-c4cccc(C(F)(F)F)c4)n3n2)cc(OC)c1OC | 3.64% | 2.66% | 2.72% | -0.1% | 1.99% | 0.93% | 5.54% | 6.38% | 3.64% | 2.47% | 7.63% | 0.74% | 0.54% | 1.87% | 5.29% | 1.35% | 2.31% | 1.48% | 2.12% | 1.81% |
| COc1cc(C)c(N(C)C(=O)CN(C)C)cc1Nc1nc(Nc2cccc(F)c2C(N)=O)c2cc[nH]c2n1 | 3.26% | -0.93% | -3.21% | -3% | -2.59% | 1.6% | -0.89% | 4.46% | 1.91% | 2.63% | 0.07% | 0.9% | 1.43% | -0.27% | -0.14% | 0.9% | 0.92% | -1.96% | -0.45% | -2.04% |
| CCc1cccc(CC)c1/C=C/c1cncc(C(=O)NC)c1 | 0.34% | 1.89% | 1.06% | 1.01% | 3.13% | 0.31% | 0.32% | 1.99% | -0.26% | 1.06% | 2.81% | 2.1% | 3.47% | 1.41% | -0.25% | 0.14% | -0.35% | 2.52% | 6.44% | 3.28% |
